Measurements: PubChem BioAssay AID1220 (Sanford-Burnham Center for Chemical Genomics, 2008)
Hit rate of the full screen: of about 190,000 compounds, about 1,300 (0.68%) were called active. Cut-off read from the data, not from the text of the source: active = inhibition above about 50%; inactive = the rest. For the sample, actives were picked, then their nearest neighbours and some compounds at random.

target: Mannose-6-phosphate isomerase (Homo sapiens) (UniProt P34949); assay: MPI inhibition at elevated mannose 6-phosphate – biochemical, fluorescence intensity, high mannose 6-phosphate, primary screen (AID 1220); conditions: recombinant PMI enzyme, coupled fluorescence intensity; at 20 µM; hits give high values
Sequence (P34949 whole entry, looked up): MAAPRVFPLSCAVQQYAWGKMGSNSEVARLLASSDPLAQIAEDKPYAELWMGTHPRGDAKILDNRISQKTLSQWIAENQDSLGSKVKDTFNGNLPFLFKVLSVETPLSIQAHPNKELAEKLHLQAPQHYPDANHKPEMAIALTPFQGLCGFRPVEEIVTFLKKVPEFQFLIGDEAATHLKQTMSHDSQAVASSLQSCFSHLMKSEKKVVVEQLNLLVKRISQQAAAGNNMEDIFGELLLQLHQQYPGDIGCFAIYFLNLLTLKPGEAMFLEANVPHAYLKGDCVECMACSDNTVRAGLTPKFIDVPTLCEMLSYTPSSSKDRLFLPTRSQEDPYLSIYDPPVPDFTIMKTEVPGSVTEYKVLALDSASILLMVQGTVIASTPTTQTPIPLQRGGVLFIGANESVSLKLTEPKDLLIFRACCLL

SMILES	inhibition
O=C(c1ccccc1F)N1CCN(c2ccc([N+](=O)[O-])c3ncccc23)CC1	38.3% (inactive)
O=c1[nH]n(-c2ccccc2)c(=O)c2ccccc12	-0.9% (inactive)
COc1cc(C)c(NC(=S)Nc2cccc(Cl)c2)cc1OC	24.5% (inactive)
CCC(C)(C)NC(=O)C(c1ccccn1)N(C(=O)c1csnn1)c1ccc(C)cc1 (stereo not drawn)	-1.6% (inactive)
COc1ccc(-c2csc(/C(C#N)=C\c3ccc(OC)c([N+](=O)[O-])c3)n2)cc1	3.4% (inactive)
CCC(Sc1ncccc1C(=O)O)C(=O)N1CCCC1 (stereo not drawn)	-5.9% (inactive)
Cc1nc(SCC(=O)c2ccc(F)cc2)n[nH]1	12.9% (inactive)
Cc1ccc(Oc2c(F)c(F)nc(N3CCCC3)c2F)cc1	32.2% (inactive)
O=C1NC(=Nc2ccccc2)c2ccc([N+](=O)[O-])cc21	-7.3% (inactive)
Cc1cccc(NC(=O)CC2SC(=NC3CCCCC3)NC2=O)c1 (stereo not drawn)	7.6% (inactive)
COc1ccc(CCC(=O)N2c3ccccc3CC2C)cc1 (stereo not drawn)	14.3% (inactive)
CCCC(=O)Nc1ccc(S(=O)(=O)Nc2cc(C)nc(C)n2)cc1	4.9% (inactive)
FC(F)(F)c1cc(-c2cccs2)nc2nc(N3CCOCC3)sc12	-4.4% (inactive)
COc1ccc(NC(=S)Nc2ncccc2C)cc1OC	55.1% (active)
CCCCC(=O)Nc1ccc(NC(=O)c2cc(OC)c(OC)c(OC)c2)cn1	3.2% (inactive)
Cc1nn(CC(=O)NCc2ccccc2F)c(C)c1[N+](=O)[O-]	2.2% (inactive)
CSc1nc(O)c(C2OC(=O)c3ccccc32)c(=O)[nH]1 (stereo not drawn)	8.9% (inactive)
CSc1nc2sc3c(c2c(=O)n1C1CCCCC1)CCN(C)C3	10.7% (inactive)
N#CC(C#N)=C1C=C2C=C(N3CCCCCC3)CCC2CC1 (stereo not drawn)	50.6% (active)
CCOc1ccc(Br)cc1S(=O)(=O)Nc1ccccc1N1CCOCC1	-0.7% (inactive)
Cc1nc2ccc(C(C(F)(F)F)(C(F)(F)F)C(F)(F)F)cc2[nH]1	14.4% (inactive)
O=C(Nc1cccc2nsnc12)c1ccc(-c2ccc(Br)cc2)o1	50.3% (active)
O=C(Cn1cnc2ccccc2c1=O)NCc1cccs1	36.2% (inactive)
COc1ccccc1NCCC(=O)OCC(=O)Nc1ccc(Cl)cn1	50.3% (active)

SMILES	inhibition
Cc1cccc(/C=N\Nc2nnc(-c3ccccc3)c(=O)[nH]2)c1	7.5% (inactive)
COc1cc(/C=C2\SC(c3ccc(C)cc3)=NC2=O)ccc1O	9.3% (inactive)
COc1ccc(N2CCN(C(c3cccs3)C(C)NS(=O)(=O)c3ccccc3)CC2)cc1 (stereo not drawn)	20.1% (inactive)
O=[N+]([O-])c1ccc(Oc2ccc(F)cc2Br)c2ccncc12	50% (active)
O=C(NC(c1ccccc1)c1cc(Cl)c2cccnc2c1O)c1cccnc1 (stereo not drawn)	23.4% (inactive)
Cc1nnc(N/N=C/c2c(Cl)cccc2Cl)n1N	32.3% (inactive)
CCOC(=O)C(NC(=O)Nc1cccc(C)n1)(OCC(F)(F)F)C(F)(F)F (stereo not drawn)	59.1% (active)
CCCNC(=O)/C=C/c1ccc(S(=O)(=O)Nc2ccccc2OC)cc1	-3.6% (inactive)
COc1ccc(NC(=S)Nc2ccc(OC(F)F)cc2)cn1	58.2% (active)
COP(=O)(OC)c1nc(-c2ccccc2)oc1N1CCOCC1	-10.4% (inactive)
CCN(CCO)C1CC(=O)N(c2ccccc2C)C1=O (stereo not drawn)	-11.3% (inactive)
CCCCc1ccc(NC(=S)NCCN2CCOCC2)cc1	-3.3% (inactive)
O=C(CSc1nnc(C2CC2)n1Cc1ccccc1)N1CCN(S(=O)(=O)c2ccccc2)CC1	-3.7% (inactive)
CC1(C)C(=O)NCCN1C(=O)CCCC(=O)O	2.6% (inactive)
O=C(O)C(=O)Cc1c[nH]c2ccccc12	-4.1% (inactive)
Cc1ccc(NS(=O)(=O)c2cc([N+](=O)[O-])ccc2NNC(=S)Nc2cc(C)ccc2C)c(C)c1	9.1% (inactive)
CN(C)C(=S)Nc1ccc2c(c1)OCO2	11.8% (inactive)
CCCS(=O)(=O)c1ccc(COC(=O)c2ccc(NC(C)=O)cc2)cc1	-0.1% (inactive)
COc1ccc(NC(=S)Nc2ccc3snnc3c2)cc1	54.2% (active)
O=C(Nc1ccc2nsnc2c1)N1CCCCCC1	21.5% (inactive)
CC(=O)N1c2ccccc2C2(O)N=C(C)SC12 (stereo not drawn)	52.8% (active)
COc1ccc(-c2nc(C#N)c(N3CCN(c4cccc(Cl)c4)CC3)o2)cc1OC	4.2% (inactive)
COc1ccc(Nc2ccccc2N)cc1	3.8% (inactive)
Cc1nc2c(n1C1CCCCC1)C(=O)c1ccccc1C2=O	35.4% (inactive)
